Assay outcomes deposited in PubChem BioAssay by National Center for Advancing Translational Sciences (NCATS).
D1 ag: human D1 receptor agonism; AID 504660; activation, % at 2 µM; HEK293 T-REx D1 cells, calcium flux, agonist mode; P21728; actives 1% (n = 360,000); in the data active means activation above about 30%; further: 0% is about no effect
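Tetracycline-induced HEK293 TREx D1 cells, force-coupled to calcium signalling, were dye-loaded with a no-wash calcium kit. Compound was pin-added after a 10 s baseline. Fluorescence was read kinetically at 1 cycle/s for 180 s, with calcium rises flagged as agonism.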
D1 antag: antagonists of human D1 dopamine receptor; activity change, negative = inhibition, % at 10 µM; actives 3.2% (n = 360,000); HEK293 TREx D1 cells, calcium flux, dopamine EC80; hits give low values; P21728; in the data active means activity change below about -30%; further: on the % scale 0 is the no-effect control and ±100 the full control effect
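Allosteric or orthosteric antagonism assessed as attenuation of the calcium response to EC80 dopamine, added 180 s after compound, in induced HEK293 Trex D1 cells loaded with no-wash calcium dye.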
DRD3 antagonist: antagonists of human D3 dopamine receptor; AID 652054; D3R cells, DiscoveRx beta-arrestin luminescence, antagonist mode; hits give low values; P35462; actives 2.5% (n = 360,000); max response, negative = inhibition, %; in the data active means max response below about -50%; further: on the % scale 0 is the no-effect control and ±100 the full control effect
Target sequence (P35462 whole entry, looked up): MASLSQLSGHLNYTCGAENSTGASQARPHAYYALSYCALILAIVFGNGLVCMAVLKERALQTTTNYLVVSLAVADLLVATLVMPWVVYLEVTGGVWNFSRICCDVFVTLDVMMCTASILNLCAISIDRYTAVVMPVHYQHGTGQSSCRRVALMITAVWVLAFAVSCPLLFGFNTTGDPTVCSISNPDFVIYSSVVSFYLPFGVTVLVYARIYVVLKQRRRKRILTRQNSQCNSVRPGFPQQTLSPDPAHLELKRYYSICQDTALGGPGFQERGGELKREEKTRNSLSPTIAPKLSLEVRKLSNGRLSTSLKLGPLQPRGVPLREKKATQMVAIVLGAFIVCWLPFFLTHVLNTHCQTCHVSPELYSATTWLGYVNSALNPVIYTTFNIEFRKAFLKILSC
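Cells plated overnight at 1500 cells/well, then exposed to library compounds with dopamine controls for 90 minutes at 37 degrees C. DiscoveRx reagent added for 30–60 minutes at room temperature; luminescence read, quantitative HTS format.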
D3 ag: agonists of human D3 dopamine receptor | D3R DiscoveRx beta-arrestin cells, luminescence, 90 min | max activation, % | actives 0.58% (n = 410,000) | AID 652048; in the data active means max activation above about 30%; further: 0% is about no effect
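Agonist-mode cell screen: cells plated at 1500/well and incubated overnight at 37 °C, then exposed to library compounds for 90 min at 37 °C. Detection reagent was added for 30–60 min at room temperature, and luminescence was read.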
D1 PAM: human D1 dopamine receptor positive modulation. P21728. HEK293 TREx D1 cells, calcium flux, dopamine EC20 potentiation. potentiation, % at 10 µM. actives 0.036% (n = 360,000). AID 504651; in the data active means potentiation above about 30%; further: 0% is about no effect
Starred values were filed as active, the others as inactive. Only some compounds are listed: those with a hit (about 6% of all), similar ones and a draw of the others.

What do the screens show for `Cc1[nH]n(-c2ccccc2)c(=O)c1/C=N/NC(=O)c1ccc(O)cc1O`?
D1 ag: 1; D1 antag: -6; DRD3 antagonist: 13; D3 ag: 5; D1 PAM: 9

How did Cc1cccc(NC(=O)c2ccc(S(=O)(=O)N3CCC(C)CC3)cc2)n1 do in these assays?
D1 ag: 2; D1 antag: -15; DRD3 antagonist: -14; D3 ag: -1; D1 PAM: 2

Results for CCOC(=O)c1c(NC(=S)NCc2ccccc2)sc2c1CCN(C(=O)OCC)C2 ?
D1 ag: 3; D1 antag: -40*; DRD3 antagonist: 0; D3 ag: 8; D1 PAM: -2

What do the screens show for `O=C(Nc1cccnc1)Nc1ccccc1Cl`?
D1 ag: 2; D1 antag: 8; DRD3 antagonist: 4; D3 ag: 5; D1 PAM: 1

How did COc1ccc(CCNC(=O)C2CCN(c3nc4ccccc4nc3C(F)(F)F)CC2)cc1OC do in these assays?
D1 ag: 1; D1 antag: -15; D3 ag: 9; D1 PAM: -6

How did O=C(NNC1=Nc2ccccc2SC1)c1ccc(Cl)cc1 do in these assays?
D1 ag: 12; D1 antag: -18; DRD3 antagonist: -73*; D3 ag: -20; D1 PAM: -5

How did Cc1cccc(Nc2c3c(nc4ncnn24)CCC3)c1 do in these assays?
D1 ag: 1; D1 antag: -30*; DRD3 antagonist: -13; D3 ag: 0; D1 PAM: -2

How did CN(CC(=O)Nc1ccccc1Cl)C(=O)c1ccc(COc2ccccc2)cc1 do in these assays?
D1 ag: 2; D1 antag: -13; DRD3 antagonist: -9; D3 ag: 3; D1 PAM: -3

Results for CCCCNC(=O)C[C@@H]1C[C@@]2(C(=O)OCC)CCC=C2N(CCC2=CCCCC2)C1=O ?
DRD3 antagonist: -30; D3 ag: -7

How did Nc1ccc(S(=O)(=O)c2ccccc2)nc1 do in these assays?
D1 ag: 4; D1 antag: 9; DRD3 antagonist: -23; D3 ag: -4; D1 PAM: 1

How did CCN(CC)S(=O)(=O)c1cccc(S(=O)(=O)N2CCCCC2)c1 do in these assays?
D1 ag: 3; D1 antag: -33*; DRD3 antagonist: 13; D3 ag: 2; D1 PAM: -6

What do the screens show for `COCCN(Cc1cc2cc3c(cc2nc1Cl)OCO3)C(=O)c1ccc(C)cc1`?
D1 ag: 66*; D1 antag: -3; DRD3 antagonist: 11; D3 ag: 3; D1 PAM: 3

Results for CCOC(=O)C1CCN(CC(C)(C)NS(=O)(=O)c2ccc(C)cc2)CC1 ?
D1 ag: 6; D1 antag: 0; DRD3 antagonist: 10; D3 ag: -15; D1 PAM: -8

What do the screens show for `COCc1nc2ccccc2n1Cc1ccc(C(C)(C)C)cc1`?
D1 ag: 2; D1 antag: -6; D3 ag: 7; D1 PAM: -5

How did O[C@@H](c1cc(C(F)(F)F)nc2c(C(F)(F)F)cccc12)[C@H]1CCCCN1 do in these assays?
D1 ag: 44*; D1 antag: 18; DRD3 antagonist: 38; D3 ag: 23; D1 PAM: 10

What do the screens show for `CCCCN(Cc1ccco1)C(=O)Cn1ncc2c([nH]c3ccccc32)c1=O`?
D1 ag: 10; D1 antag: 12; D3 ag: 0; D1 PAM: -2

Results for COc1cc(C(=O)OCCCN2CCCN(CCCOC(=O)c3cc(OC)c(OC)c(OC)c3)CC2)cc(OC)c1OC ?
DRD3 antagonist: -92*; D3 ag: -86

Results for CC[C@@H]1C=C(C)C[C@H](C)C[C@H](OC)[C@H]2O[C@@](O)(C(=O)C(=O)N3CCCC[C@H]3C(=O)O[C@H](/C(C)=C/[C@@H]3CC[C@@H](O)[C@H](OC)C3)[C@H](C)[C@@H](O)CC1=O)[C@H](C)C[C@@H]2OC ?
D1 ag: 32*; D1 antag: -4; D1 PAM: -1

Results for COc1cccc(NC(=S)N(CCCN2CCOCC2)C(C)c2cc3ccccc3o2)c1 (stereo not drawn) ?
D1 ag: 7; D1 antag: 4; DRD3 antagonist: -55*; D3 ag: -20; D1 PAM: -4

What do the screens show for `CC(C)c1nnc(SCC(=O)NC(C)(C)C)n1C`?
D1 ag: 2; D1 antag: -3; DRD3 antagonist: -7; D3 ag: -5; D1 PAM: 2

How did CCOC(=O)c1cccc(C2=CC(=O)C[C@H](c3ccc(OC)c(OC)c3)C2)c1 do in these assays?
D1 ag: 0; D1 antag: -4; DRD3 antagonist: 88; D3 ag: 52*; D1 PAM: 1

Results for COc1ccc(Br)c2c1-c1nc(NC(=O)c3ccccc3SC)sc1C2 ?
D1 ag: -1; D1 antag: -36*; D3 ag: -11; D1 PAM: -8

What do the screens show for `O=C(CCN1C(=O)/C(=C\c2cccs2)SC1=S)Nc1nccs1`?
D1 ag: 2; D1 antag: 5; DRD3 antagonist: -52*; D3 ag: 13; D1 PAM: 8

How did CCC(=O)N1CCc2cc(S(=O)(=O)NC(CC(C)C)C(=O)Nc3ccc(CC)cc3)ccc21 (stereo not drawn) do in these assays?
D1 ag: 3; D1 antag: -1; D3 ag: -8; D1 PAM: -2

How did COc1ccccc1OCCSc1nc2ccccc2c(=O)[nH]1 do in these assays?
D1 ag: 0; D1 antag: -41*; DRD3 antagonist: 4; D3 ag: -4; D1 PAM: -10

How did O=C(C1CCN(CCCc2ccccc2)CC1)N(CCc1ccccc1)Cc1ccccc1 do in these assays?
D1 ag: 26; D1 antag: -45*; DRD3 antagonist: inconclusive; D3 ag: -13; D1 PAM: -2

How did O=[N+]([O-])c1ccc(NCc2ccccc2)nc1 do in these assays?
D1 ag: 4; D1 antag: -35*; DRD3 antagonist: inconclusive; D3 ag: -7; D1 PAM: -11

Results for N#C/C(=C/c1ccc(N2CCOCC2)o1)c1ccc(Cl)cc1 ?
D1 ag: 4; D1 antag: 9; DRD3 antagonist: -105*; D3 ag: -17; D1 PAM: -1

Results for CN(C)Cc1c(O)ccc2c1O/C(=C\C=C\c1ccccc1)C2=O ?
D1 ag: 45*; D1 antag: 7; DRD3 antagonist: -20; D3 ag: -11; D1 PAM: 1

Results for O=C(c1ccc2c(c1)N(Cc1ccccc1)C(=O)c1ccccc1S2(=O)=O)N1CCN(c2ccccc2)CC1 ?
D1 ag: 3; D1 antag: 7; D3 ag: 0; D1 PAM: -4
